# This is a sample that favours compounds with a hit; in the whole collection about 2.3% have one here.
# Abeta yeast res = compounds reversing amyloid beta toxicity in yeast | yeast expressing A-beta42, growth rescue, OD600, 48 h; response scale: 0% DMSO, 100% iron-clioquinol control | Potency, µM (series often up to 46.1 µM), usual class: activators | 410,000 compounds, 0.063% hits; note: potency is the fitted concentration of half-maximal effect; nearly all actives have a fitted effect of over 55% in size
#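 Yeast growth medium received pinned compounds, then yeast cells expressing toxic A-beta were added; plates incubated at 30 C for 48 hr. Growth read as absorbance at 600 nm, normalized to DMSO and equimolar FeCl3 plus clioquinol controls.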
# FUS suppressor = FUS proteinopathy suppression in yeast; S. cerevisiae FUS-expressing, growth rescue, OD600, 24 h; Potency, µM (highest dose often 76.6 µM), usual class: activators; 390,000 compounds, 0.24% hits; AID 1347120;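 note: potency is the fitted concentration of half-maximal effect; plate controls were DMSO vehicle for no effect and reference control for full effect; nearly all actives have a fitted effect of over 55% in size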
#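 Yeast expressing FUS under galactose induction, OD 0.005 in 2% galactose medium; compounds in a dilution series, 24 h at 30C. Growth rescue by absorbance at 600 nm; CP55940 positive control, DMSO negative.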
# Akt phos inh = Akt phosphorylation inhibition; Neuro2A IGF-stimulated pAkt S473 HTRF, 20 min; active compounds read low; activity change, % for hits at 50 µM; 360,000 compounds, 0.32% hits; in the data active = activity change below about -80%; inconclusive = mostly about -51% to -80%; note: % is set by controls: 0 for no effect and ±100 for the full control effect
#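 Single-point screen (50 µM final compound) in Neuro2A cells stimulated 20 min with 6 nM IGF at 37 deg C. After lysis, Ser473-phosphorylated Akt read by HTRF (ex 330 nm, em 615/665 nm) as the 665/615 ratio.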
# aSyn yeast inh = rescues yeast growth from alpha-synuclein toxicity | Yeast expressing alpha-synuclein, growth rescue, BacTiter-Glo, 24 h | 370,000 compounds, 0.14% hits | Potency, µM (top dose mostly 46.1 µM), for the others: top-dose growth rescue (activation), hits mostly activators; note: potency is the fitted concentration of half-maximal effect; % of control where 0% means no effect; nearly all actives have a fitted effect of over 65% in size
#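 Galactose-induced alpha-syn yeast (OD600=0.02, raffinose-pregrown) + pinned cpd, 24 hr, 30 deg C; growth by BacTiter-Glo luminescence. Growth restoration scores as activation.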
# TDP-43 yeast inh = TDP-43 toxicity inhibition in yeast; Potency, µM (top dose mostly 46.1 µM), for inactives: top-dose growth rescue (activation), most hits filed as activators; 410,000 compounds, 1.8% hits; TDP-43 expressing yeast growth rescue, BacTiter-Glo, 24 h; AID 652104; note: potency is the fitted concentration of half-maximal effect; % of control where 0% means no effect; nearly all actives have a fitted effect of over 50% in size
#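 Yeast cells expressing TDP-43 under galactose induction are exposed to compounds for 24 hr at 30 deg C. BacTiter-Glo luminescence measures growth, so protective compounds score as activators.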
# Starred values were filed as active, the others as inactive; i = inactive; u = inconclusive; x = no result given; [ ] = another dose, or the depositor's remark. Unless noted, calls come from the whole dose curve; as a rule, active = well fitted curve in the direction sought with a large enough effect; inconclusive = small, poorly fitted or top-dose-only effect, or another doubt; inactive = no such curve, though single readings can be large; an effect the other way counts as inactive or inconclusive.
SMILES,Abeta yeast res,FUS suppressor,Akt phos inh,aSyn yeast inh,TDP-43 yeast inh
O=c1[nH]c2ccccc2c2nc3ccccn3c12,i,i,i,u,22µM*
CC(=O)C1=C(C)NC(SCC(=O)c2ccc(Cl)c(Cl)c2)=C(C#N)C1c1ccco1 (configuration not stated),i,i,i,6%,-1%
COc1ccc(-c2ccc(C(=O)Nc3ccc(OC)nc3)c3occc23)c(C)c1,i,u,i,-19%,35µM*
Cc1ccc(-c2cc(C(=O)Oc3ccccc3)c3cc(C)ccc3n2)cc1,i,i,x,x,u
COc1ccc(Cl)cc1NC(=O)Cn1nc(Cc2ccncc2)c2ccccc2c1=O,i,i,x,x,1%
COc1ccc(Br)cc1CN(C)C(=O)CNC(=O)c1ccc2ccccc2c1,i,i,i,-6%,22µM*
Cn1ccc2c(-c3cncc4ccccc34)cc3c(c21)C1CCC3O1 (configuration not stated),i,i,i,-4%,0%
CC(=C/c1ccccc1)/C=N/n1c(-c2ccco2)n[nH]c1=S,i,i,x,x,11µM*
N#Cc1ccc(-c2nc3ccc(Cl)cn3c2Cc2cccc(F)c2)cc1,i,i,i,-1%,0%
COC(=O)C1=C(C)N=C2SC(C#N)=C(N)N2C1c1cccc(OC)c1 (configuration not stated),i,i,-115%*,-1%,2%
Oc1ccc(-c2nc3ccccc3s2)cc1,i,i,i,-17%,35µM*
COc1ccc(NC(=O)CCC(=O)c2cccs2)cc1S(=O)(=O)Nc1ccc(Cl)cc1,i,x,i,2%,27%
COc1ccccc1C1CCN(C(=O)c2cccc([N+](=O)[O-])c2)CC1,i,i,i,1%,16µM*
CCCCN1C(=O)C(CC(=O)NCCCCc2ccccc2)CC(C(=O)N2CCOCC2)=C1C (configuration not stated),i,i,i,20µM*,25%
COc1cc2c(cc1OC)CN(C(=O)Nc1ccccc1Cl)CC2,i,i,i,6%,11µM*
CC1CCc2nc(NC(=O)C3COc4ccccc4O3)sc2C1 (configuration not stated),u,i,i,-1%,35µM*
CNS(=O)(=O)c1cccc(C(=O)OCc2csc(-c3ccccc3)n2)c1,i,x,i,0%,16µM*
Cc1c(NC(=O)/C(C#N)=C/c2ccc(-c3cc(Cl)ccc3Cl)o2)c(=O)n(-c2ccccc2)n1C,i,x,i,-5%,-9%
C/C(=N\Nc1ccc(F)cc1F)c1ccc(N2CCOCC2)cc1,i,i,i,18%,1%
Cc1ccc2c(=O)cc(C(=O)Nc3c(C)n(C)n(-c4ccccc4)c3=O)oc2c1,i,i,x,x,u
Cc1ccc(C)c(N2CCN(C(=O)c3ccc(CS(=O)Cc4ccc(Cl)cc4)o3)CC2)c1 (configuration not stated),i,u,i,u,u
Cc1cccc(OCCNc2ccc([N+](=O)[O-])cn2)c1,i,i,i,2%,13µM*
CCCS(=O)(=O)c1c(S(=O)(=O)CCC)c2cc(C(C)(C)C)ccn2c1C(=O)c1ccc(OC)c(OC)c1,i,i,x,x,-8%
CC(C)CCNS(=O)(=O)c1ccc(N2CCCCS2(=O)=O)cc1,i,i,x,x,16%[9.22 µM]
Cc1cc2nc(-c3ccc(Cl)cc3)cc(C(F)(F)F)n2n1,i,i,x,x,12%[9.22 µM]
SMILES,Abeta yeast res,FUS suppressor,Akt phos inh,aSyn yeast inh,TDP-43 yeast inh
CCCc1ccc(NC(=O)C2CCCN(c3cnccn3)C2)cc1 (configuration not stated),i,i,x,u,32µM*
Cc1nc2n(c(=O)c1CCN1CCC(c3noc4cc(F)ccc34)CC1)CCC[C@H]2O,x,x,x,0%,x
O=[N+]([O-])c1ccc(CSc2nnc(-c3cccnc3)o2)cc1,i,i,i,0%,11µM*
COc1cccc(-c2cc3nc(Nc4ccc(OC)c(OC)c4)n(C)c(=O)c3s2)c1,i,i,i,-1%,0%
COC(=O)N[C@@H]1C[C@H]2[C@@H]3CC[C@H]4C[C@@H](OC)CC[C@]4(C)[C@H]3CC[C@@]12C,i,i,i,-18%,28µM*
CC(C)C[C@H]1COc2cc(Br)ccc2S(=O)(=O)N1Cc1cn(Cc2ccc(Br)cc2)nn1,x,i,x,x,x
S=C(NCc1ccccn1)Nc1ccc(Br)cc1Cl,u,i,i,3%,13µM*
C=CCOc1ccc(/C=C/C(=O)OCC(=O)N2CCN(C(C)=O)CC2)cc1,i,i,i,0%,-13%
Fc1ccc(Nc2nc(-c3cccc(Cl)c3)c3c(n2)-c2ccccc2OC3)c(F)c1,i,i,x,x,-6%
COc1c(Cl)cc(C(=O)N(Cc2ccc(C)o2)C2CCS(=O)(=O)C2)cc1Cl (configuration not stated),i,i,x,x,12%
Brc1ccc(-c2cn3cc(Cc4ccccc4)sc3n2)cc1,i,i,x,x,0%
O=C(CC1C(=O)N(c2ccccc2)C(=O)N1Cc1ccc(F)cc1)Nc1cccc(F)c1 (configuration not stated),i,i,x,x,2%
COc1ccc(CCNc2nc3c(c(=O)n(C)c(=O)n3C)n2Cc2ccccc2Cl)cc1OC,i,i,x,x,22%
CC1(CCc2ccccc2)NC(=O)N(Cc2nnc(-c3ccccc3Br)o2)C1=O (configuration not stated),i,u,-108%*,8%,-10%
Cc1cc(C)c2nc(N3CCCN(C(=O)c4ccco4)CC3)c(C#N)cc2c1,i,i,x,x,18µM*
Cc1ccc(-c2nc3nc(C)cc(N4CCN(c5cccc(C)c5C)CC4)n3n2)cc1,i,i,x,x,2%
CCOc1ccc(OCc2ccc(C(=O)N(CC)CC)cc2)cc1,i,i,i,-11%,13µM*
CCOc1ccc(NS(=O)(=O)c2ccc(-c3cnc(C4CC4)o3)cc2)cc1,x,u,i,u,35µM*
COCCCn1c(=S)[nH]c2ncccc2c1=O,i,i,-122%*,1%,19%
C=Cc1ccc(Cn2c(SCC(=O)N3CCN(c4ccc(F)cc4)CC3)nc3ccccc32)cc1,i,i,x,x,25%
CCc1cccc(-n2c(C)nc3c(cnn3-c3ccc(C)c(C)c3)c2=O)c1,i,i,x,x,u
CS(=O)(=O)Nc1cccc(NC(=O)c2ccc(-c3ccc(F)c(F)c3)c3ccoc23)c1,i,u,i,0%,0%
CCOc1ccc2[nH]c(C)c(CN3CCN(CC)CC3)c(=O)c2c1,i,i,-122%*,-1%,17%
COc1ccc2c(CNC3CCCCCC3)c(C(=O)O)n(Cc3ccc(C)cc3)c2c1,i,u,x,x,4%
O=[N+]([O-])c1ccc(-c2ccc(/C=N/Nc3nc(N4CCCCC4)nc(N4CCCCC4)n3)o2)cc1,i,i,i,-8%,14µM*
COc1cccc(N2CCN(C(=O)c3ccc(-c4ccccc4)cc3)CC2)c1,i,u,i,11%,13µM*
Cc1c(C(=S)Nc2ccccc2)cnn1-c1ccc([N+](=O)[O-])cc1,i,x,i,16%,13µM*
Cc1ccc(Nc2nc(-c3sc(C)nc3C)cs2)cc1,i,i,i,-3%,20µM*

# Bioassay records (PubChem)
